PNC assembly inh – perinucleolar compartment assembly inhibition; PC3M PTB-GFP, PNC prevalence imaging, 16 h; active compounds read low; activity change (PNC), negative = inhibition, % at 10 µM; 140,000 tested, 3.1% active; AID 2417;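 active means readout at or below -70, meaning at least 70% loss of cells showing the perinucleolar compartment, a nuclear body marking cancer cells; inconclusive means readout between -30 and a set limit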;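 further: plate controls were DMSO wells for no effect and camptothecin positive control wells for full effect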
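PC3M cells stably expressing PTB-GFP, 750–1000 cells/well, treated 16 h at 37 °C with compound (23 nl of library stock), in duplicate. After paraformaldehyde fixation and Hoechst stain, imaged at 20x; PNC prevalence scored by image analysis.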
Tau fibril ThT – inhibitors of human tau fibril formation, thioflavin T binding; Potency, µM (top dose mostly 57.4 µM), for the others: at the highest dose activity, negative = inhibition, usual class: inhibitors; AID 1460; P10636; 270,000 tested, 2.1% active; recombinant tau K18 P301L, heparin-induced fibrillization, ThT fluorescence; further: potency means the concentration at half of the fitted maximal effect; nearly all actives have a fitted effect of over 55% in size
Target sequence (P10636 561-689 P618L limits assumed): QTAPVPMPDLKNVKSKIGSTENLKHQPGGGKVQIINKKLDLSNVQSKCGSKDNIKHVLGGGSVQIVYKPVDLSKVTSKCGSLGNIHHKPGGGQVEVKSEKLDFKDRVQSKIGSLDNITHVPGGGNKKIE
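Aggregation was driven by heparin (20 uM final) acting on recombinant tau […] bearing P301L in 100 mM sodium acetate pH 7; fibrils were detected with Thioflavin T.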
Tau fluor cs – counter-screen for tau fibril formation inhibitors | tau K18 P301L (four-repeat tau fragment) Alexa594 fluorescence, heparin fibrillization | 280,000 tested, 0.93% active | AID 1463 | Potency, µM (highest dose often 57.7 µM), for the others: top-dose activity change, negative = decrease; further: potency means the concentration at half of the fitted maximal effect; nearly all actives have a fitted effect of over 55% in size
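Human K18 P301L tau (15 uM unlabeled plus 0.24 uM Alexa 594-labeled, final) in 100 mM sodium acetate pH 7 was mixed with compound and 20 uM heparin and incubated 6 hr at 37 C.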
TR SRC2 fluor cs – alters Texas Red total fluorescence, flagging assay interference. TRb/SRC2 Texas Red total fluorescence interference. Potency, µM (highest dose often 106 µM), without a hit: at the top dose fluorescence change, negative = quenching. 280,000 tested, 0.29% active; active means well fitted curve in either direction with a large enough effect; inconclusive means small, poorly fitted or top-dose-only effect; further: potency means the concentration at half of the fitted maximal effect
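Human TRb ligand-binding domain at 0.6 uM with 20 nM Texas Red SRC2 peptide in Tris buffer containing 1 uM T3 and 5% DMSO, incubated with compound 5 h at ambient temperature. Total fluorescence (555/632 nm) calculated as parallel + 2 × perpendicular.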
TRb SRC2 PPI – TRbeta-SRC2 interaction inhibition; TRbeta-SRC2 peptide binding, fluorescence polarization; receptor liganded with 1 µM T3; 280,000 tested, 0.065% active; AID 1469; Potency, µM (series often up to 106 µM), for inactives: at the highest dose activity change, negative = inhibition, actives largely listed as inhibitors;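 further: potency means the concentration at half of the fitted maximal effect; plate controls were bound peptide for no effect and peptide without receptor for full effect; nearly all actives have a fitted effect of over 50% in size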
Target sequence (P10828 whole entry, looked up): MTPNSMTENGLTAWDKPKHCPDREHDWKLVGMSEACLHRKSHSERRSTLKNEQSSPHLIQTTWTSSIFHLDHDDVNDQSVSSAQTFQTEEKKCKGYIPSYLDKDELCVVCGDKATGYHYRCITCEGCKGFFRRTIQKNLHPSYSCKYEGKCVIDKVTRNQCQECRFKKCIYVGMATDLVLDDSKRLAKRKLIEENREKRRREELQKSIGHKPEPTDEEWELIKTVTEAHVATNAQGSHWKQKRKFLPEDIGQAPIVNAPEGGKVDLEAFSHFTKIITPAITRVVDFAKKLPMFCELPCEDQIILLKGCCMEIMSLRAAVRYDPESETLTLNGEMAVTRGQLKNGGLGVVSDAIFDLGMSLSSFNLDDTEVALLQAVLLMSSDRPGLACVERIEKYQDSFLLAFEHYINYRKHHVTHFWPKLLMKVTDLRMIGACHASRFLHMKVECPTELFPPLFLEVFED
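Each compound concentration gave % activity, normalized to unbound and bound Texas Red SRC2 controls, from polarization read after 5 hr ambient incubation with T3-loaded human TRb LBD.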
Tau FP inhib – inhibitors of human tau fibril formation | P10636 | K18 P301L tau heparin fibrillization, Alexa594 FP, 6 h | Potency, µM (doses to about 57.7 µM), for the others: top-dose activity, negative = inhibition, most hits filed as inhibitors | 280,000 tested, 0.39% active | AID 1468; further: potency means the concentration at half of the fitted maximal effect; nearly all actives have a fitted effect of over 55% in size
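K18 P301L tau (15 uM unlabeled/0.24 uM Alexa 594-labeled, final) + compound + heparin 20 uM final; 100 mM NaOAc pH 7; 6 hr 37 C; ThT 30 uM final added, 1 hr RT; FP ex 555/em 632 nm.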
Numbers without * were called inactive; ? = inconclusive; . = not tested or not shown; [ ] = another dose, or the depositor's remark. Sampled rows, rich in hits. Any-hit rate of the full collection: about 4.6%. Unless noted, the call rests on the fitted dose curve; in most records, active means well fitted curve in the direction sought with a large enough effect; inconclusive means small, poorly fitted or top-dose-only effect, or another doubt; inactive means no such curve, though single readings can be large; an effect the other way counts as inactive or inconclusive. Unless noted, on the % scale 0 is the no-effect control and ±100 the full control effect.

SMILES	PNC assembly inh	Tau fibril ThT	Tau fluor cs	TR SRC2 fluor cs	TRb SRC2 PPI	Tau FP inhib
CCCn1nc(NC(=O)c2cccs2)c2cc3cc(OC)ccc3nc21	-90*	-4%	-30%	1%	8%	12%
O=C(Nc1ccccc1F)Nc1ccccc1F	.	1%	-4%	1%	-3%	-2%
COc1cc2oc(=O)cc(-c3ccc(-c4ccc(NC(C)=O)cc4)cc3)c2c(OC)c1OC	.	-19%	?	1%	1%	?
Cc1[nH]ccc(=O)c1OCc1ccccc1	-111*	-14%	-7%	1%	-10%	-6%
Cc1ccc(N=Nc2ccc(C)cc2NC(=O)Nc2ccccc2F)cc1	.	1.3µM*	?	-1%	11%	-9%
CCCNc1nc(C)cc(-c2cc(-c3ccc(Cl)cc3)on2)n1	.	2%	1%	-2%	-7%	-2%
COc1cccc(N2CCN(C(=O)c3cccnc3)CC2)c1	3	-1%	1%	0%	10%	1%
Cn1ncc2c(Nc3ccc(-c4ccccc4)cc3)ncnc21	-82*	?	?	-2%	0%	?
O=C1CCC(N2C(=O)c3ccccc3C2=O)C(=O)N1 (stereo not given)	.	-1%	-3%	-2%	1%	-4%
CC(/C=N/Nc1nnc(C)c(=O)[nH]1)=C\c1ccccc1	79	2%	-2%	-1%	1%	-2%
CN1CCN(C(=O)CN(Cc2ccc(Cl)cc2)S(C)(=O)=O)CC1	?	-1%	13%	2%	-17%	9%
O=C(Nc1cnn(Cc2ccc(F)cc2)c1)c1cnccn1	-129*	4%	7%	1%	-18%	1%
CC1(C)CC(=O)C2=C(C1)Nc1ccccc1NC2	.	4%	2%	2%	4%	6%
NS(=O)(=O)c1ccc(Nc2nc(-c3ccc(O)cc3)cs2)cc1	?	13µM*	?	?	12%	20%
Cc1ccc(C=Nc2ccccc2C(N)=O)o1	-93*	-15%	-4%	2%	-6%	4%
O=C(Cn1nc(-c2ccc(Cl)cc2)c2ccccc2c1=O)NCC1CCCO1 (stereo not given)	5	-13%	-15%	2%	1%	?
O=P1(O)Oc2c(c(-c3ccccc3)cc3ccccc23)-c2c(-c3ccccc3)cc3ccccc3c2O1	.	6%	8%	1%	4%	1%
Oc1ccc2ccccc2c1N=Nc1ccccc1	.	.	.	112µM*[fluorescent]	100µM*	.
Cc1ccc(OCCSc2nc3ccc(NC(=O)COc4ccc(F)cc4)cc3s2)cc1	.	-13%	-18%	1%	0%	?
O=C(COC(=O)c1ccc(Br)o1)Nc1ccc(S(=O)(=O)N2CCCC2)cc1	-80*	-3%	-25%	-4%	-21%	-5%
CCN1/C(=C\c2ccc3cc(C)ccc3[n+]2CC)Sc2cc(C)c(C)cc21	.	7.9µM*	?	-2%	9%	?
O=C(CO/N=C/c1ccc(OC(F)F)cc1)NC1CCCC1	.	5%	7%	2%	0%	-1%
CCC(C(=O)OCc1cc(=O)n2nc(C)sc2n1)c1ccccc1 (stereo not given)	.	-1%	-5%	?	-9%	2%
CCc1cccc(NS(=O)(=O)c2c(C)n[nH]c2C)c1	-100*	0%	0%	-4%	2%	4%
COc1ccc(NC(=O)C2CCN(S(=O)(=O)c3ccc(OC)c(OC)c3)CC2)c(OC)c1	-121*	-5%	-6%	-1%	1%	5%
SMILES	PNC assembly inh	Tau fibril ThT	Tau fluor cs	TR SRC2 fluor cs	TRb SRC2 PPI	Tau FP inhib
O=C(Cn1c(=O)n(Cc2nc(-c3ccccc3)no2)c(=O)c2cc3c(cc21)OCO3)Nc1cccc(C(F)(F)F)c1	.	?	-9%	-2%	-4%	10µM*
COCCOC(=O)C1=C(C)NC2(O)c3ccccc3C(=O)C12O (stereo not given)	.	11µM*	-14%	-2%	-2%	?
CC1=NOC(=O)/C1=C/c1ccc(N(C)C)cc1	25	?	-22%	-1%	0%	-6%
O=C(Nc1ccc(-c2csc(Nc3cccc(C(F)(F)F)c3)n2)cc1)c1cc([N+](=O)[O-])cc(C(F)(F)F)c1	.	?	3.5µM*[quencher]	0%	-7%	9%
CCCCOc1ccc(C(=O)C(CN2CCOCC2)c2ccccc2)cc1 (stereo not given)	?	?	-10%	-2%	?	7%
Clc1ccccc1-c1nccc(-n2ccnc2)n1	.	-15%	-14%	-5%	-10%	-7%
Nc1ccc2ncccc2c1	9	16µM*	-21%	-7%	-4%	?
Cc1ccc(-c2nc3cc(NC(=O)c4cc5ccccc5o4)ccc3o2)cc1	.	-16%	-8%	-31%	-4%	-10%
Cc1cccc(CN2CCN(CC(=O)NCCCN3CCCC3=O)C2=O)c1	-111*	3%	4%	2%	0%	6%
Cc1c(NC(=S)N/N=C/C=C/c2ccc([N+](=O)[O-])cc2)c(=O)n(-c2ccccc2)n1C	-109*	?	-14%	-7%	5%	8%
CC(C)N(C(=O)CSc1nnc(NC(=O)c2ccco2)s1)C(C)C	.	1%	0%	-4%	2%	-2%
CC(C)Cn1nc(NC(=O)c2cccc(Cl)c2)c2cc3ccccc3nc21	.	?	?	1413µM*[quencher]	-27%[53 µM]	-1%
COc1ccc(S(=O)(=O)Nc2cc(C)c(O)c(S(=O)(=O)c3ccccc3)c2)cc1	-102*	-9%	-18%	-2%	-4%	6%
Cc1cc(C)c([N+](=O)[O-])cc1-c1ccc(/C=N/c2c(-c3ccco3)nc3ccccn23)o1	?	5µM*	25µM*[quencher]	10%	-19%	?
COc1ccc(/C=N/NC(=O)c2[nH]c(C)c(C(=O)N/N=C/c3ccc(OC)cc3)c2C)cc1	?	?	-10%	2%	2%	-5%
O=C(O)c1cc(N/N=C/c2cccs2)ccc1Cl	.	?	-15%	-3%	-2%	-12%
O=C(C1CCN(C2CC(=O)N(c3ccc(F)cc3)C2=O)CC1)N1CCOCC1 (stereo not given)	59	-14%	0%	-3%	-12%	-2%
N#Cc1c(/N=C/c2ccc(Br)s2)sc2c1CCC2	-100*	?	-14%	-4%	1%	-6%
CCOC(=O)C1C(=O)NC(N2CCN(CC)CC2)=NC1c1ccccc1 (stereo not given)	11	-4%	-2%	1%	-2%	0%
O=[N+]([O-])c1cc(S(=O)(=O)N2CCCCCC2)ccc1F	-24	16µM*	?	1%	-4%	-7%
Cc1ccc(-n2ncc(C(=O)N3CCN(c4cccc(C)c4C)CC3)c2C2CCNCC2)c(C)c1	.	-17%	-8%	1%	0%	-5%

Source: PubChem (National Center for Advancing Translational Sciences (NCATS))
